This is an account of results in article PMC7819943, “Rice protein-binding microarrays: a tool to detect cis-acting elements near promoter regions in rice”.

Over roughly 39,000 sequences, “fluorescence intensity (a.u.)” has its median near 4,300; the highest 2% begin near 39,000. Only a selection was taken, and the highest values are over-represented in it overall.

The test has as its target T1, OsSMF1 (Oryza sativa, UniProt Q6ZLB0 1-436).
T1 sequence: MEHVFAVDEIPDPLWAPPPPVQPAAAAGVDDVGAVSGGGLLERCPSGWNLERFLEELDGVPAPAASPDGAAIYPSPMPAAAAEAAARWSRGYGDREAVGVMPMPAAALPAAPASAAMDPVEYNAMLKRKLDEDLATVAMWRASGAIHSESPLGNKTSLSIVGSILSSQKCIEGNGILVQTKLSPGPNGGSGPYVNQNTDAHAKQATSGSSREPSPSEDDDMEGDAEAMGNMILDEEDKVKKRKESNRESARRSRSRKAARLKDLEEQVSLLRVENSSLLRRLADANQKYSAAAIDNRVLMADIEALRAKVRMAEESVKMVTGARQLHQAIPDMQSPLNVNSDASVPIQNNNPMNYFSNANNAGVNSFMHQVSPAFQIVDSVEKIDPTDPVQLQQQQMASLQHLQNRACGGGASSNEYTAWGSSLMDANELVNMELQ
The experiment in a line: protein-binding microarray (RPBM); PBS, 2% BSA, 51.3 ng/ul salmon testes DNA, 50 uM zinc acetate, 200 nM TF, 25 C, 1 h; high values mean tight binding. Conditions: protein: recombinant; tags: N-terminal polyhistidine and DsRed monomer fusion (pET32a); chain copies: 2; label: CyDye5-dUTP incorporated in the synthesized complementary strand; 3' TTTTT single-stranded linker to array surface; dsDNA, one strand shown. In a few lines:
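Ni–NTA purification followed expression in E. coli BL21-CodonPlus of transcription factors fused N-terminally to a polyhistidine tag and DsRed. At 200 nM in PBS with 2% BSA, salmon testes DNA and 50 µM zinc acetate, the protein was incubated for 1 h at 25 °C with a custom Agilent array that had been primer-extended with Cy5-dUTP and blocked with 2% BSA. After washing, the array was read on an Axon 4000B scanner. The binding signal is per-feature fluorescence intensity in arbitrary units.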
On to “TAGTGTTTGTTTTGGGTTGTGCTCAGCTTAGCTCTGGTGTCGGAGTCACCTAGTGCAG”, for which the binding signal is 39800 fluorescence intensity (a.u.).

“TTCCAACACTAGGATGGTATATGAACCACCAGGATACAAACGGAGTCACCTAGTGCAG”: the binding signal was 41800 fluorescence intensity (a.u.).

Take “ATGAAGGATGCTTAAAAGTCTATTTTGCCTCGGCAAAATACGGAGTCACCTAGTGCAG”: the binding signal was 28700 fluorescence intensity (a.u.).

In the case of “TTAATGTCCGAACACCTCATACAACGTGACGCGTCAAAACCGGAGTCACCTAGTGCAG”, the binding signal was 6890 fluorescence intensity (a.u.).

As for “CAAATACTAAATGATTTCAAATGAAAACGTCATCAACAACCGGAGTCACCTAGTGCAG”, the binding signal is 3560 fluorescence intensity (a.u.).

Regarding “GTGGAGGCGAGGCGGCGAGAGGCGGGTAGCAGTGGAGGAGCGGAGTCACCTAGTGCAG”, the binding signal is 3430 fluorescence intensity (a.u.).

Turning to “ATCCCCGGTCATCTCGCCTCGTCTCGTCCCGTCCCTGCGCCGGAGTCACCTAGTGCAG”, the binding signal was 3460 fluorescence intensity (a.u.).

With “AGCTTACTATGATACCGATGAACACGTTATGACAACAAACCGGAGTCACCTAGTGCAG”, the binding signal was 3880 fluorescence intensity (a.u.).

Turning to “ATCGAATTGTCACGTAAGCGCCACGTCAATGCTACGTCAGCGGAGTCACCTAGTGCAG”, the binding signal is 26100 fluorescence intensity (a.u.).

Take “CTCGGGGTTAAGCAGAGGTTATCGTCCCCGCCGCAGGTTACGGAGTCACCTAGTGCAG”: the binding signal is 4020 fluorescence intensity (a.u.).

“TCGGCGGCGAACTTCCCCGCCGACGTGCCAGATCTCAAACCGGAGTCACCTAGTGCAG”: the binding signal is 4610 fluorescence intensity (a.u.).

For the sequence “TGATGTTCTTACTGGTGGTGCTGATGACAATACTGAACAGCGGAGTCACCTAGTGCAG”, the binding signal is 3840 fluorescence intensity (a.u.).

Regarding “TAAGCTAACCTTGTACTAAGATGTGACACATCCAAGTACACGGAGTCACCTAGTGCAG”, the binding signal is 3630 fluorescence intensity (a.u.).

On to “TCACCAGCGTCCGGTCAGCCATGGCGCTGAGTGGCCTCTTCGGAGTCACCTAGTGCAG”, for which the binding signal was 21000 fluorescence intensity (a.u.).

Regarding “AAATGTCTCCCAAAACCTCAAAATTGAGTTCCATTATGAACGGAGTCACCTAGTGCAG”, the binding signal is 61600 fluorescence intensity (a.u.).

With “CTGGGCAAAATCTCTCCCATACATACACTACAGCGGCGAACGGAGTCACCTAGTGCAG”, the binding signal is 3290 fluorescence intensity (a.u.).

Regarding “GGGCGTTGCGGCCGTCACACGTGGTATGGGAGGGCGCCGCCGGAGTCACCTAGTGCAG”, the binding signal is 5820 fluorescence intensity (a.u.).

In the case of “TAGTAGTACTATGTAACCGGTACAGTCACCAAAACAGGGTCGGAGTCACCTAGTGCAG”, the binding signal was 5260 fluorescence intensity (a.u.).

With “CAGTTGACAAATGACAACCGGCACGTTTGCAACATGCAAGCGGAGTCACCTAGTGCAG”, the binding signal was 3220 fluorescence intensity (a.u.).

As for “CAGTTCTTAAACTTGTAAAGTTGTGTCATATACCACATTACGGAGTCACCTAGTGCAG”, the binding signal was 39600 fluorescence intensity (a.u.).

As to “GTTTATACCTATAAAGTTTCTATATTAAAAGTTTACGTGTCGGAGTCACCTAGTGCAG”, the binding signal was 3490 fluorescence intensity (a.u.).

For the sequence “TTTGCCTACTCATCACCACATGTATAAAGTGTAAACTTTACGGAGTCACCTAGTGCAG”, the binding signal was 5240 fluorescence intensity (a.u.).

Take “CCAAAATTAGCTTCGGTCGGTACAAACACCAGAATTCAGCCGGAGTCACCTAGTGCAG”: the binding signal is 3220 fluorescence intensity (a.u.).

For the sequence “GTCTCCGATGCCCCGATGCCGCCGCGTCGCTGGCCTGATTCGGAGTCACCTAGTGCAG”, the binding signal was 3390 fluorescence intensity (a.u.).

Consider “CACCGCCCCATCGATCTCCGCCCGGCCGCCACCAATCTCGCGGAGTCACCTAGTGCAG”, for which the binding signal was 3310 fluorescence intensity (a.u.).

As to “CGGAATGTCTCCGCGGAAGATGCCCAAGGAATCGCCTGGCCGGAGTCACCTAGTGCAG”, the binding signal was 39500 fluorescence intensity (a.u.).

With “ATTAATAGCAGTGACGTCTTGCACATACTGTATGAGTCATCGGAGTCACCTAGTGCAG”, the binding signal was 11000 fluorescence intensity (a.u.).

As to “TTATCTCCTCATCCATTTTCATCCTCGTCTACATTCACTGCGGAGTCACCTAGTGCAG”, the binding signal was 24600 fluorescence intensity (a.u.).

With “GAACATATCACATGCTCATATCAAAATTTATAATATTAAACGGAGTCACCTAGTGCAG”, the binding signal was 35200 fluorescence intensity (a.u.).

For “ATAATATAAAACGGATGGATCACATGCTATGAACCTATGACGGAGTCACCTAGTGCAG”, the binding signal was 51200 fluorescence intensity (a.u.).

Take “TCTTTGGTGATGGATAATAACCCGATATAAACAATATAGACGGAGTCACCTAGTGCAG”: the binding signal is 65000 fluorescence intensity (a.u.).

Regarding “CATGGATAGGATAATCGTAACAATTATCTAGACAGTGATGCGGAGTCACCTAGTGCAG”, the binding signal is 3140 fluorescence intensity (a.u.).

With “ATTGGACGATAAAATATTGGACGGTGATTCACCTTTTAGACGGAGTCACCTAGTGCAG”, the binding signal is 3170 fluorescence intensity (a.u.).

On to “AATGTAATAAATTGTAGATGTCATTGCTATGCATGCATGACGGAGTCACCTAGTGCAG”, for which the binding signal was 3920 fluorescence intensity (a.u.).

Turning to “ATTATGAGCCATGATTCTCTCATCATGCAATGTCCCAGCACGGAGTCACCTAGTGCAG”, the binding signal is 22100 fluorescence intensity (a.u.).

Regarding “TATATATGCACCGAGACACATATGAATCATCACACGTCTTCGGAGTCACCTAGTGCAG”, the binding signal is 3550 fluorescence intensity (a.u.).

On to “CGCCGCCTCACCAGCGCCACCTCCACCTCCACCTACGTCTCGGAGTCACCTAGTGCAG”, for which the binding signal was 3270 fluorescence intensity (a.u.).

“TTGCAGCAGAATACTTACCACGACAGAATTTGAGGATCTACGGAGTCACCTAGTGCAG”: the binding signal is 29500 fluorescence intensity (a.u.).

As to “CCAGCATCTGACACATCCTTTCCTAGCTGATCGACTCCATCGGAGTCACCTAGTGCAG”, the binding signal is 3420 fluorescence intensity (a.u.).

Consider “AGATCGACCAATGATACACACACAGCATATGAATCCTTTCCGGAGTCACCTAGTGCAG”, for which the binding signal is 41400 fluorescence intensity (a.u.).

Consider “GCATAAATGATGTGTTTCTGAATCCAATTACACACATGATCGGAGTCACCTAGTGCAG”, for which the binding signal was 5020 fluorescence intensity (a.u.).

On to “AATACCGACGTGTCTAGACCTCAGCGACACACTGGAGCGTCGGAGTCACCTAGTGCAG”, for which the binding signal is 5000 fluorescence intensity (a.u.).
